# According to PubChem BioAssay (NCATS):
# Inconclusive results are not listed. Where a call stands in place of a potency, no number is given. Unmarked numbers belong to inactive results. Calls of active or inactive are those of the source. Calls follow the shape of the dose curve; as a rule, active = well fitted inhibition curve with a large enough effect; inconclusive = small, poorly fitted or top-dose-only effect; inactive = flat fitted curve, though single readings scatter.
# Columns and labels:
# [1] = target: Glutathione peroxidase 1 (Homo sapiens) (UniProt P07203); assay: Primary qHTS Assay for Inhibitors of Recombinant Selenoprotein Glutathione Peroxidase 1 (GPX1) (AID 1845191)
# In short: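 Recombinant GPX1 (10 nM final) was preincubated with compound for 30 min at room temperature, then reacted with 1 mM GSH, 0.5 mM CHP, 0.5 mM NADPH and 100 nM glutathione reductase; NADPH fluorescence (340/450 nm) was read at 0 and 15 min.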
# [2] = target: Phospholipid hydroperoxide glutathione peroxidase GPX4 (Homo sapiens) (UniProt P36969); assay: Primary qHTS Assay for Inhibitors of Recombinant Selenoprotein Glutathione Peroxidase 4 (GPX4) (AID 1845192)
# In short: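 GR-coupled readout: 100 nM GR, 1 mM GSH, 0.5 mM NADPH; NADPH fluorescence (ex 340/em 450 nm) read at t=0 and after 15 min RT. GPX4 200 nM, preincubated 30 min with compound; substrate 0.5 mM CHP.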
# Also: nearly all actives have a fitted effect of over 65% in size.
# Chain of Phospholipid hydroperoxide glutathione peroxidase GPX4 (Homo sapiens) (P36969 whole entry, looked up): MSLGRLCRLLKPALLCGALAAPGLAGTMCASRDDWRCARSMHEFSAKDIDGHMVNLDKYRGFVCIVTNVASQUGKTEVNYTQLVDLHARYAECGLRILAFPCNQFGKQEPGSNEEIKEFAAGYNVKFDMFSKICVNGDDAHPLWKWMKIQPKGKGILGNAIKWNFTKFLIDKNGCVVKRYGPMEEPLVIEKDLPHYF
# Chain of Glutathione peroxidase 1 (Homo sapiens) (P07203 whole entry, looked up): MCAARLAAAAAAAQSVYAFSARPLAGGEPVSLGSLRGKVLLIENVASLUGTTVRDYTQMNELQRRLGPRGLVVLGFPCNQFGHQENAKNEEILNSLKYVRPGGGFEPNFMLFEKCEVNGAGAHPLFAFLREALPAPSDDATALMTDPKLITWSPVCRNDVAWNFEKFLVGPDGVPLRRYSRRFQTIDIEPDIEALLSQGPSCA
SMILES,Potency [1],Potency [2]
N#C/C(=C\c1ccc(O)c(O)c1)C(=O)NCCc1ccccc1,inactive,inactive
NCCCCN=C(N)N,inactive,inactive
O=C1Nc2ccc(I)cc2/C1=C/c1cc(Br)c(O)c(Br)c1,inactive,inactive
NC1(C(=O)O)CC1,inactive,inactive
Nc1nc2ccc(Cl)cc2c2nc(-c3ccco3)nn12,inactive,inactive
CC(N)(Cc1ccc(O)cc1)C(=O)O (stereo unspecified),inactive,inactive
CNc1ncnc2c1ncn2[C@H]1C[C@H](OP(=O)(O)O)[C@@H](COP(=O)(O)O)O1,inactive,inactive
Oc1ccc(Cn2cc[nH]c2=S)cc1,inactive,inactive
COc1cccc(OC)c1OCCNCC1CSc2ccccc2O1 (stereo unspecified),inactive,inactive
O=C(O)C1CN(CCCP(=O)(O)O)CCN1 (stereo unspecified),inactive,inactive
O=C(O)CCC/C=C\C[C@@H]1[C@@H](/C=C/[C@H](O)C2Cc3ccccc3C2)[C@@H](F)C[C@@H]1O,inactive,inactive
Nc1nc2[nH]c(=O)cnc2c(=O)[nH]1,inactive,inactive
CN(C)CCCc1cc(C(=O)Nc2ccc(-c3ccncc3)cc2)ccc1O,inactive,inactive
CN1C2CCC1CC(OC(c1ccccc1)c1ccccc1)C2 (stereo unspecified),inactive,inactive
CC(O)C(O)[C@H]1CNc2nc(N)[nH]c(=O)c2N1 (stereo partly specified),inactive,inactive
CC(N)(Cc1ccc(O)c(O)c1)C(=O)O (stereo unspecified),inactive,inactive
CC(=O)N[C@@H](Cc1c[nH]c2ccccc12)C(=O)OCc1cc(C(F)(F)F)cc(C(F)(F)F)c1,inactive,inactive
CC(=O)O[C@H]1CC2(C)[C@@H](C[C@@H](O)[C@H]3[C@@]4(C)CC[C@@H](O)[C@@H](C)[C@@H]4CC[C@@]32C)C1=C(CCC=C(C)C)C(=O)O (stereo partly specified),inactive,inactive
N#CC(C#N)=C(N)/C(C#N)=C/c1ccc(O)cc1,inactive,inactive
CCCC(=O)NCCc1c2n(c3ccc(OC)cc13)CCCc1ccccc1-2,inactive,inactive
CN1CCCC1CCOC(C)(c1ccccc1)c1ccc(Cl)cc1 (stereo unspecified),inactive,inactive
O=c1[nH]c(=O)c2nc3ccccc3nc2[nH]1,inactive,inactive
CC(C)NCC(O)COc1ccc(CC(N)=O)cc1 (stereo unspecified),inactive,inactive
COC(=O)C(N)Cc1ccc(Cl)cc1 (stereo unspecified),inactive,inactive
NC1(C(=O)O)CCc2cc(C(=O)O)ccc21 (stereo unspecified),inactive,inactive
C[N+](C)(C)CC=O,inactive,inactive
N[C@H](C(=O)O)[C@H](Cc1ccccc1)C(=O)O,inactive,inactive

SMILES,Potency [1],Potency [2]
CC(N)(C(=O)O)c1ccc(C(=O)O)cc1 (stereo unspecified),inactive,inactive
COc1cc([C@@H]2c3cc4c(cc3[C@H](O)C3COC(=O)[C@@H]32)OCO4)cc(OC)c1OC (stereo partly specified),inactive,inactive
CC(C)(C)c1ccc(/C=C/C(=O)Nc2ccc3c(c2)OCCO3)cc1,inactive,inactive
c1ccc2c(c1)CC(N1CCN(c3cccc4c3OCCO4)CC1)C2,inactive,inactive
CC(C)NC[C@H](O)COc1cccc2ccccc12,inactive,inactive
CCCCCCCCCCCCCCSCC(=O)O,inactive,inactive
CC[N+](CC)(CC)CC(=O)Nc1c(C)cccc1C,inactive,inactive
O=[N+]([O-])c1cccc2cn[nH]c12,inactive,inactive
C=CCN1CCc2c(cc(O)c(O)c2Br)[C@@H](c2ccccc2)C1,inactive,inactive
Nc1ccc(N2C(=O)c3ccccc3C2=O)c(Cl)c1,inactive,inactive
COc1ccc2c(c1)c(CC(=O)O)c(C)n2C(=O)c1ccccc1,inactive,inactive
O=c1onc2n1-c1cc(Br)ccc1OC2,inactive,inactive
COc1ccc(-c2ccc(N)[n+](CCCC(=O)O)n2)cc1,inactive,inactive
O=c1oc(Cl)c(Cl)c2ccccc12,inactive,inactive
Oc1cc(O)c2c(c1)O[C@H](c1ccc(O)c(O)c1)[C@@H](O)C2,inactive,inactive
CCn1c(=O)[nH]c2cc(Cl)c(Cl)cc21,inactive,inactive
C#CCn1c(=O)c2c(ncn2C)n(C)c1=O,inactive,inactive
N[C@@H](CCC(=O)N[C@H](CSN=O)C(=O)NCC(=O)O)C(=O)O,inactive,inactive
Nn1nnc2ccccc21,inactive,inactive
CCCCCCCC/C=C\CCCCCCCC(=O)NCCc1ccc(O)c(O)c1,inactive,inactive
O=c1cc(O)cc(/C=C/c2ccc(O)c(O)c2)o1,inactive,inactive
Cc1ccc([N+](=O)[O-])cc1S(=O)(=O)N(C)C,inactive,inactive
O=C(O)C1CCCNC1 (stereo unspecified),inactive,inactive
Cc1nc(N=Nc2cc(S(=O)(=O)O)c3cc([N+](=O)[O-])cc(S(=O)(=O)O)c3c2)c(COP(=O)(O)O)c(C=O)c1O,inactive,inactive
CCCCCCCCCCC(C)(C)C(=O)Nc1c(OC)cc(OC)cc1OC,inactive,inactive
OC1(c2ccc(Cl)cc2)CCN(Cc2c[nH]c3ccccc23)CC1,inactive,inactive
